Test: qHTS profiling of the MIPE4 collection as inhibitors of Plasmodium falciparum (3D7) proliferation (AID 743344);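 also: scaled between DMSO vehicle wells and 0.29 µM artemisinin as full inhibition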
Conditions: P. falciparum 3D7 in erythrocytes, SYBR Green DNA fluorescence, 72 h; at 28.5 µM unless noted
Excerpt: Plasmodium falciparum is a virulent malarial parasite that kills 1-2 million people worldwide each year. Transmitted by mosquitoes, the sporozoite form of the parasite enters the blood stream to infect hepatocytes, where they become merozoites that infect red blood cells (erythrocytes). Within erythrocytes, merozoites begin a […] cycle of growth and division, after which the parasite is released to infect new red blood cells. Gametocytes, which form within erythrocytes as well, circulate in the bloodstream and are ingested by the mosquito, thereby completing the life cycle. To profile malarial isolates for differential chemical responses and to identify inhibitors of malarial growth, an assay that measures P. falciparum growth and replication within erythrocytes was employed. This assay uses a DNA binding fluorescent dye (SYBR Green) to detect parasite DNA following cell lysis. Because mature erythrocytes lack DNA, only Plasmodium-derived DNA is detected.
The SYBR Green viability assay was adapted from a method described previously (Plouffe et al., 2008). For screening 3 ul culture medium was dispensed into 1536 well black clear bottom plates (Aurora Biotechnologies) using a Multidrop Combi (Thermo Fisher Scientific Inc.), 23 nL compounds in DMSO were added by a pin tool (Kalypsys), and 5 ul of erythrocytes infected with P. falciparum (0.3% parasitemia, 2.5% hematocrit final concentration) were added. The plates were incubated at 37 C in a humidified incubator in 5% CO2 for 72 h, and 2 ul lysis buffer (20 mM Tris HCl, 10 mM EDTA, 0.16% saponin, 1.6% triton X, 10X SYBR Green I supplied as 10,000X […] by Invitrogen) was added to each well. The plates were mixed for 25 sec with gentle shaking and incubated overnight at room temperature in the dark. The following morning, fluorescence intensity at 485(14) nm excitation and 535(25) nm emission wavelengths was measured on an EnVision (Perkin Elmer) plate reader. Plate reads were normalized relative to the control inhibitor (0.29 uM artemisinin) and vehicle (DMSO) wells present on each plate and then corrected by an algorithm using vehicle-only control plates at the beginning and end of the compound plate stack.

Compound	parasite growth, % of DMSO control
COc1cccc2nc(-c3cccs3)nc(NN3C(=O)C=C(C)C3=O)c12	27.1%
Nc1ccc(S(=O)(=O)Nc2ncccn2)cc1	92.1%
Cc1cc(Nc2cc(NC(=O)c3c(Cl)cccc3Cl)ccn2)nc(N)n1	5.6%
COc1cccc(Nc2c(C(N)=O)cnc3c(C)cc(S(=O)(=O)c4cccc(C(=O)N(C)C)c4)cc23)c1	37.9% [at 9.64 µM]
C=CC(=O)Nc1cccc(Oc2nc(Nc3ccc(N4CCN(C)CC4)cc3OC)ncc2Cl)c1	10.5%
COc1ccc2c(OCc3nnc4ccc(-c5ccccc5)nn34)ccnc2c1	53.1%
O=C(NC1CCNCC1)c1[nH]ncc1NC(=O)c1c(Cl)cccc1Cl	10.8%
CCOc1cc2ncc(C#N)c(Nc3ccc(F)c(Cl)c3)c2cc1NC(=O)C=CCN(C)C	8.27%
CC(C)(O)CCc1ccc(OCc2cc(-c3cccc(OC(F)F)c3)c3ncccc3c2)cc1	111%
O=C(C=Cc1c(C(=O)O)[nH]c2cc(Cl)cc(Cl)c12)Nc1ccccc1	157%
CC(C)(C)NC(=O)[C@H]1CN(Cc2cccnc2)CCN1C[C@@H](O)C[C@@H](Cc1ccccc1)C(=O)N[C@H]1c2ccccc2C[C@H]1O	19.6%
Cc1c(CN2CCN(S(C)(=O)=O)CC2)sc2c(N3CCOCC3)nc(-c3cnc(N)nc3)nc12	5.64%
COc1cc2c(Oc3ccc(NC(=O)C4(C(=O)Nc5ccc(F)cc5)CC4)cc3F)ccnc2cc1OCCCN1CCOCC1	7.43%
COC(=O)c1ccc2c(C(=Nc3ccc(N(C)C(=O)CN4CCN(C)CC4)cc3)c3ccccc3)c(O)[nH]c2c1	6.36%
CC(C)CC(=O)Nc1n[nH]c2c1CN(C(=O)C1CCN(C)CC1)C2(C)C	5.43%
C=C1C(=CC=C2CCCC3(C)[C@@H]([C@H](C)C=CC=CC(O)(CC)CC)CC[C@@H]23)C[C@@H](O)C[C@@H]1O (stereo not given in full)	17.5%
COc1cc(=C2C=c3ccccc3=N2)[nH]c1=Cc1[nH]c(C)cc1C	4.63%
CC[C@@]1(O)C(=O)OCc2c1cc1n(c2=O)Cc2cc3cc(O)ccc3nc2-1	13.5%
c1nc2nc(Nc3ccc(N4CCOCC4)cc3)nc(NC3CCCCC3)c2[nH]1	12.6%
COc1ccc(-c2cc3c(C)nc(N)nc3n(C3CCC(OCCO)CC3)c2=O)cn1 (stereo not given)	5.2%

Compound	parasite growth, % of DMSO control
NCC(=O)Nc1ccc(-n2nc(C(F)(F)F)cc2-c2ccc3c(ccc4ccccc43)c2)cc1	5.62%
Cc1nc(Nc2n[nH]c3c2CN(C(=O)N[C@H](CN(C)C)c2ccccc2)C3(C)C)c2sccc2n1	4.72%
CN1CCN(c2cc(C(=O)Nc3ccc4c(c3)-c3c(c(C(N)=O)nn3-c3ccc(F)cc3)CC4)c(Cl)cn2)CC1	4.93%
CN(C)Cc1c(C(=O)NCCOc2ccc(C(=O)NO)cc2)oc2ccccc12	5.24%
C=CC(=O)Nc1cc2c(Nc3ccc(F)c(Cl)c3)ncnc2cc1C#CC(C)(C)N1CCN(C)CC1	9.4%
CNC(=O)c1ccccc1Nc1nc(Nc2ccc(N3CCOCC3)cc2OC)ncc1Cl	10.8%
COc1cc(C(=O)N2CCC(N3CCN(C)CC3)CC2)ccc1Nc1ncc2c(n1)N(C)c1ccccc1C(=O)N2C	5.57%
Cc1cn2c(-c3cn[nH]c3)cnc2c(Nc2ccc(C(=O)N3CCNCC3)cc2F)n1	5.87%
CNc1nccc(-c2cccnc2Oc2cc(C(=O)Nc3cccc(C(F)(F)F)c3)ccc2C)n1	6.2%
C1=CCOCc2cc(ccc2OCCN2CCCC2)Nc2nccc(n2)-c2cccc(c2)OCC1	5.07%
CS(=O)(=O)c1ccc(-c2cnc(N)c(C(=O)Nc3ccccc3)n2)cc1	7.85%
Nc1cccc(-c2cc3c(Oc4cccc(O)c4)ncnc3[nH]2)c1	33.1%
CN(C1CCc2c(c3ccccc3n2CC(=O)O)C1)S(=O)(=O)c1ccc(F)cc1 (stereo not given)	15.9%
COc1ccc(CC2c3cc(OC)c(OC)cc3CC[N+]2(C)CCC(=O)OCCCCCOC(=O)CC[N+]2(C)CCc3cc(OC)c(OC)cc3C2Cc2ccc(OC)c(OC)c2)cc1OC (stereo not given)	57.8% [at 5.51 µM]
C=CC(=O)Nc1cc2c(Nc3ccc(F)c(Cl)c3)ncnc2cc1OCCCN1CCOCC1	31.1%
Cc1cc(Nc2nc(N[C@@H](C)c3ccc(F)cc3)c(C#N)cc2F)n[nH]1	7.05%
COc1ccc2c(c1)CC[C@@H](CN(C)CC(=O)O)[C@H]2c1ccccc1	31.6%
COC(=O)C1=C(C)NC(C)=C(C(=O)OCCN2CCN(C(c3ccccc3)c3ccccc3)CC2)C1c1cccc([N+](=O)[O-])c1 (stereo not given)	19.8%
COc1cc2c(cc1-c1c(C)noc1C)ncc1[nH]c(=O)n([C@H](C)c3ccccn3)c12	67.1%
CNC(=O)c1nn(C)c2c1C(C)(C)Cc1cnc(Nc3ccc(N4CCN(C)CC4)cc3)nc1-2	6.38%

From PubChem BioAssay (NCATS)
